# From ChEMBL document CHEMBL4888484, “Replenishing the malaria drug discovery pipeline: Screening and hit evaluation of the MMV Hit Generation Library 1 (HGL1) against asexual blood stage Plasmodium falciparum ,using a nano luciferase reporter read-out” (2022)
# Several values for one entry are separate records, joined by “and”; a condition that tells them apart may be missing. Equal entries are not always repeated. Among all 150,000 compounds or so, about 540 (0.36%) showed an effect of 50% or more. The list comes from a sample in which strong results are over-represented; it also holds similar structures and randomly drawn compounds.
# Test system: Plasmodium falciparum
# Experiment: Primary screen in NF54 nanoGlo assay, in single point, at 2uM, 72h; a lower Z score goes with more inhibition
# Format: functional, Erythrocyte
# Settings: timepoint 72 hour
SMILES,% Inhibition [%],Z score,Z score (2 µM)
CN(CCO)C[C@@H]1CN(C(=O)C2(c3ccccc3)CCCC2)C[C@@H]1CO,-27,2.7,
Cc1nc(CC(=O)NC[C@H](O)COc2ccc(F)cc2)cs1,-3,0.65,
COc1ccc(-c2cc3n(n2)C[C@@](C)(C(=O)NCc2ccccc2OC)N(c2cc(C)cc(C)c2)C3=O)cc1,9,-1.43,
OC1CCCCC1N1CCc2sccc2C1 (stereo not drawn),-21,2.66,
O=C1C[C@]2(CC2(c2ccccc2)c2ccccc2)C(=O)N1c1cccc(Br)c1,19,-3.6,
CN(Cc1ccsc1)C(=O)c1cc2ccccc2[nH]1,58,-6.32,
Cc1nn(C2CCCC2)c2nc(-c3cc(CN(C)C)cs3)[nH]c12,69,-9.28,
Cc1noc2ncnc(N3CCC4(CC3)CC(=O)N(Cc3ccccc3)C4)c12,-6,0.71,
COC(=O)c1ccc(C[N+]2(C[C@H]3COC4(CCCCC4)O3)CCCC2)cc1,-5,,0.44 and 0.65
FC(F)(F)c1ccc(N2CCCN(Cc3nc4ccccc4o3)CC2)nc1,-8,0.8,
Cn1nccc1[C@@H]1CN(C(=O)Nc2nsc3ccccc23)CCO1,-5,0.53,
CN1CCC(N2CCC[C@H]2c2nc(-c3ccc(F)cn3)no2)CC1,15,-1.76,
CC(C)CNC(=O)[C@H](C)NCCn1cccn1,-2,0.23,
O=C1CCCN1c1ccc(NCc2cccc(O)c2)cc1F,-2,0.32,
O=C(Cc1ccccc1)N1CCN(c2cc(N3CCCC3)ncn2)CC1,-8,0.94,
Cn1c(COc2ccccc2C(N)=O)nnc1-c1ccc(Cl)cc1,3,-0.35,
O=C(NCc1n[nH]c(=O)[nH]1)c1ccc(Br)c(F)c1,-6,0.79,
Fc1cc(Br)cnc1CN1CCC[C@H]1c1ncn[nH]1,19,-2.4,
COc1ccccc1CNc1nc2[nH]c3c(c(=O)n2n1)CCCC3,8,-0.7,
CC(C)c1ncc(CN(C)S(=O)(=O)N(C)C2CCCCC2)cn1,-9,1.04,
Cc1ccc(S(=O)(=O)Nc2c(S(=O)(=O)c3ccc(C)cc3)c3nc4ccccc4nc3n2CCC(C)C)cc1,85,-10.94,

SMILES,% Inhibition [%],Z score,Z score (2 µM)
CC(C)c1cccc(Nc2nc3ccncc3n(C(C)C)c2=O)c1,91,-8.7,
COc1nc(-c2cccc(C(=O)NCC3CCOCC3)c2)ncc1F,70,-12.03,
Cc1nnc(C(C)NC(=O)C2(C)CCCN(C(=O)c3ccccc3)C2)o1 (stereo not drawn),-7,0.99,
CCc1nc(O)c(C(=O)N2CCOc3cc(F)c(F)cc32)cc1C,-5,0.67,
N#Cc1nccnc1O[C@H]1CCCN(C(=O)NCc2ccc(Cl)cc2)C1,-10,1.77,
OCCn1nc(Cc2cccs2)nc1CCN1CCCCCCC1,-16,2.13,
COC(C(=O)N1C[C@H](C(=O)O)[C@@H](c2ccc(Br)cc2)C1)C1CC1 (stereo partly drawn),-1,0.13,
NC(=O)[C@@H]1CCCCN1C(=O)c1ccnc(-n2cccn2)c1,12,-1.33,
CC(NCC(O)Cn1c(-c2ccccc2)c(-c2ccccc2)c2ccc3ccccc3c21)c1ccccc1 (stereo not drawn),88,-10.69,
O=C(NC1CCC(N2C(=O)CCC2=O)CC1)C1CC1C1CCCCC1 (stereo not drawn),-7,0.72,
Cc1c(C)c2ccc(NC(=O)c3cc4ccccc4o3)cc2[nH]c1=O,93,-7.22,
CCOc1ccc(Cl)cc1-c1cc(C)n[nH]c1=O,-8,1.52,
COc1ccc(CC(=O)N2CCCS(=O)(=O)C[C@H]2C2CC2)nc1,-1,0.08,
O=C1N(CC2CCCCC2)CCC[C@@]1(O)CN1CCOCC1,-7,1.35,
Cn1ncc(Cl)c1C(=O)NCc1cccnc1Oc1ccc(F)c(F)c1,-3,0.62,
Cc1csc(Oc2ccc(N)cc2F)n1,-12,1.47,
Cc1nn(C(C)C)c(C)c1CN(C)C(=O)c1cc(C#N)c[nH]1,0,-0.07,
CC(C)Cn1cccc(C(=O)Nc2cn(C)nc2-c2ccco2)c1=O,-9,1.12,
Cc1ccc(N(C)C(C)C)c(C(=O)NC[C@H]2CCC3(CCOCC3)O2)c1,-1,0.19,
COc1ccccc1C(=O)NC1=NN2C(=NC(c3ccc(Cl)cc3)=C[C@H]2c2ccccc2)N1,-8,0.83,
O=C(c1cnc2ccsc2c1)N1CC2(CCCCC2)C1,-15,2.61,

SMILES,% Inhibition [%],Z score,Z score (2 µM)
Nc1nnc(N[C@H]2COc3ccccc32)[nH]1,0,0.03,
CC(CC1OCC(C[N+]2(Cc3ccccc3)CCCCC2)O1)CC(C)(C)C (stereo not drawn),60,-5.21,
COc1ccc(Cl)cc1CNCCN(C)C,-7,0.59,
CCc1ncc(NC(=O)c2coc(-c3ccccc3)n2)cn1,-21,2.66,
CN(C)c1ccc(NC(=O)CCCc2ccc3[nH]c(=O)[nH]c3c2)nc1,0,0.04,
C[C@H](NC(=O)C1=NN(C)C(=O)CC1)c1ccc2c(c1)OCCO2,-13,1.49,
COc1ccccc1CN1COc2cc3c(cc2C1)OCO3,56,-4.75,
COc1ccc(C(=O)N(Cc2ccc(OS(=O)(=O)c3ccc(F)cc3)cc2)C(C)C)c(OC)c1,-14,1.5,
Cc1nn(C(F)F)cc1-c1ccc(C(=O)N[C@H]2CCCC[C@@H]2O)cc1,1,-0.28,
CCOc1cc2c(cc1CN1CCN(C)[C@]3(CCC(=O)N(C)CC3)C1)CCC2,-10,1.92,
O=C(NCCc1ccccc1)NC1CCCC1,-11,2.11,
COc1ncc(C(=O)NCCCn2ccnc2)cn1,-14,1.29,
O=C(O)c1cccc(-c2noc(C3CC3)n2)c1,11,-1.45,
Cc1cccc(NC(=O)c2c[nH]c3nc(C)ccc3c2=O)c1,4,-0.5,
COc1cc(Cl)c(C)cc1NC(=O)c1cc(=O)n(-c2ccc(C)cc2)[nH]1,53,-6.9,
NS(=O)(=O)c1ccc(CCNc2nc(-c3ccccc3)nc3ccccc23)cc1,39,0.27,
O=C(NCC1(c2ccccc2)CCCCCC1)N1CCO[C@@H](CO)C1,-5,0.59,
COc1ccc(CCNC(=O)c2cc3c(=O)[nH]c(C)cn3n2)cc1OC,61,-7.83,
COC(=O)CC(C)NC(=O)CC(C)NC(=O)C1CCCC1 (stereo not drawn),-9,1.14,
COc1ccc(C2CC(c3ccc(C)cc3)n3ncnc3N2C(=O)c2ccccc2)cc1 (stereo not drawn),32,-3.62,
Cc1nc[nH]c1CN(Cc1c(C)nn(C)c1C)C(C)C,-7,0.99,

SMILES,% Inhibition [%],Z score,Z score (2 µM)
Cc1cc(C(=O)N(CC2CCC2)CC(F)(F)F)[nH]n1,-10,1.63,
Cc1cc(N2CC(OCc3ccccc3)C2)nc(Nc2cccc(O)c2)n1,91,-12.9,
Cc1nc(N2C(=O)N(C)C3(CCCC3)C2=O)oc1C,3,-0.31,
Cc1noc2ncnc(NC[C@](C)(O)c3cccc(F)c3)c12,-7,1.41,
COc1ccc(-c2nc3ccc(C(=O)NC4CCCC(C)C4C)cc3nc2-c2ccc(OC)c(OC)c2)cc1OC (stereo not drawn),24,-2.87,
Cc1ccccc1CC(=O)N[C@H]1CCCCNC1=O,0,0.03,
Nc1nc(-c2ccccc2)c2cc3c(nn12)C[C@H](c1ccc(F)cc1)CC3=O,57,0.5,
Cc1cc(C)cc(CCNC(=O)CN(C)S(C)(=O)=O)c1,-4,0.7,
Cc1ccc(-c2nnc(-c3nc(NCc4ccc(F)cc4)c4ccccc4n3)o2)cc1,-11,2.05,
CCC[N+]1(CC#CC2(O)CCCCC2)CCOCC1,-9,1.67,
CCOCCCNC(=O)C1CCN(C(=O)c2cc3oc(C)cc3n2Cc2c(F)cccc2Cl)CC1,-1,0.06,
Cc1ccc(S(=O)(=O)Nc2c(S(=O)(=O)c3ccc(C)cc3)c3nc4ccccc4nc3n2C[C@H]2CCCO2)cc1,48,-4.28,
Cn1ncc2c1CCCN(c1nccn3nc(C(F)(F)F)cc13)C2,-10,1.44,
Cc1onc(-c2ccccn2)c1C(=O)NC1CCCCC1,12,-2.28,
N#Cc1nccnc1N[C@H]1CCCN(CC(F)(F)F)C1,-11,1.83,
N[C@H]1CC2(CCC2)Oc2ccc(Br)cc21,-4,0.62,
O=C1CC(C(=O)N2CCCC2c2ccncc2)CN1c1ccccc1 (stereo not drawn),-8,1.05,
OC(CNC1CCCNc2ccccc21)c1ccc(Cl)s1 (stereo not drawn),57,-4.74,
COc1c2c(cc3c1[C@H](CC(=O)Cc1ccccc1)[N+](C)(C)CC3)OCO2,-1,0.08,
Cc1cc(C(F)(F)F)n(C[C@@H](C)Cn2cc(-c3cncnc3)nn2)n1,-6,0.77,
O=S(=O)(c1ccc2c(c1)OCCO2)N1CC[C@H](Oc2ccncc2Cl)C1,-7,1.4,
